Measurements reported in PubChem BioAssay (Tox21).
Where “and” joins values, the source holds several entries; their conditions need not be identical. Equal values may be shown once. Results filed as inconclusive are left out. Entries that show only a call come without a potency. Some compounds were tested as several samples or in several runs, with calls that do not always agree. Calls of active or inactive are those of the source. Calls come from the whole dose curve; as a rule, active = well fitted curve in the direction sought with a large enough effect in the repeat runs; inconclusive = weak or mixed curves; inactive = no such curve, though single readings can be large; an effect the other way counts as inactive or inconclusive.

System: not listed separately
Test: Caspase-3/7 induction in HepG2 cells by small molecules, qHTS cell viability counter screen (AID 1346981); note: nearly all actives have a fitted effect of over 30% in size
Settings: CellTiter-Fluor fluorescence, 17 h; series mostly up to 92.4 µM
Outline: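 Viability determined by CellTiter-Fluor fluorescence in HepG2 wells also used for the luminescent Caspase-Glo 3/7 read. Compounds were present for 16 hr at 37 C, 5% CO2 before reagent addition.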
Potency is the fitted concentration of half-maximal effect.

Compound | Potency
C=C(C#N)C(=O)OCC | inactive
OCC#CCO | inactive
CN(C)c1cccc(O)c1 | inactive
O=[N+]([O-])c1cc(N(CCO)CCO)ccc1NCCO | 30.6 µM (active) and 48.6 µM (active)
CCCCOCCOCCOC(=O)CCCCC(=O)OCCOCCOCCCC | inactive
CCC(=O)O | inactive
CC1Cc2ccccc2N1NC(=O)c1ccc(Cl)c(S(N)(=O)=O)c1 (stereo not drawn) | inactive
CCOC(=O)C1OC1c1ccccc1 (stereo not drawn) | inactive
CCCCCCCCCCC=CC1CC(=O)OC1=O (stereo not drawn) | inactive
CCOC(=O)[C@H](CCc1ccccc1)N[C@@H](C)C(=O)N1Cc2ccccc2C[C@H]1C(=O)O | inactive
NC(=O)/N=N/C(N)=O | inactive
CCCCCCCCCC(=O)O | inactive
Nc1c(S(=O)(=O)O)cc(Br)c2c1C(=O)c1ccccc1C2=O | inactive and 48.6 µM (active)
C/C=C(C)/C=C/C=C(C)C | inactive
O=S(=O)(Oc1ccc(Cl)cc1Cl)c1ccccc1 | inactive
COC(=O)c1ccccc1O | inactive
CCc1ccccc1O | inactive
COC(=O)Nc1nc2ccc(Sc3ccccc3)cc2[nH]1 | inactive
CC#C[C@]1(O)CC[C@H]2[C@@H]3CCC4=CC(=O)CCC4=C3[C@@H](c3ccc(N(C)C)cc3)C[C@@]21C | 30.6 µM (active)

Compound | Potency
Nc1nc2ncc(CNc3ccc(C(=O)N[C@@H](CCC(=O)O)C(=O)O)cc3)nc2c(=O)[nH]1 | inactive
O=C1N=C(O)CN1/N=C/c1ccc(-c2ccc([N+](=O)[O-])cc2)o1 | 48.6 µM (active)
c1ccc2[nH]cnc2c1 | inactive
CCCCCCC(C)(C)S | inactive
CC1(C)O[C@@H]2C[C@H]3[C@@H]4C[C@H](F)C5=CC(=O)CC[C@]5(C)[C@H]4[C@@H](O)C[C@]3(C)[C@]2(C(=O)CO)O1 | inactive
CC1=C(CC(=O)O)c2cc(F)ccc2/C1=C\c1ccc(S(C)=O)cc1 (stereo not drawn) | inactive
CC(C)n1c(/C=C/[C@@H](O)C[C@@H](O)CC(=O)O)c(-c2ccc(F)cc2)c2ccccc21 | inactive
Cc1ccc(N)c(S(=O)(=O)O)c1 | inactive
CC[Si](OC(C)=O)(OC(C)=O)OC(C)=O | inactive
CC1(C)CC(N=C=O)CC(C)(CN=C=O)C1 (stereo not drawn) | inactive
CCc1ccc(O)cc1 | inactive
O=c1c(-c2ccc(O)cc2)coc2cc(O)ccc12 | inactive
C=C(C)C(=O)OCCCCCC | inactive
CCCCC(CC)C(=O)OCCOCCOCCOC(=O)C(CC)CCCC (stereo not drawn) | inactive
O=C(c1cc(O)c(O)c(O)c1)c1ccc(O)c(O)c1O | 54.3 µM (active) and 30.6 µM (active)
CCCCCCCCCCCCOCC1CO1 (stereo not drawn) | inactive
Cc1cc(O)c2c(c1)C(=O)c1cc(O)cc(O)c1C2=O | 26.7 µM (active) and 21.7 µM (active)
CCOC(=O)/C=C\C(=O)OCC | inactive
CC(C)(C)C1CCC(O)CC1 (stereo not drawn) | inactive

Target: Nuclear receptor subfamily 1 group I member 2 (Homo sapiens) (UniProt O75469)
Sequence (O75469 whole entry, looked up): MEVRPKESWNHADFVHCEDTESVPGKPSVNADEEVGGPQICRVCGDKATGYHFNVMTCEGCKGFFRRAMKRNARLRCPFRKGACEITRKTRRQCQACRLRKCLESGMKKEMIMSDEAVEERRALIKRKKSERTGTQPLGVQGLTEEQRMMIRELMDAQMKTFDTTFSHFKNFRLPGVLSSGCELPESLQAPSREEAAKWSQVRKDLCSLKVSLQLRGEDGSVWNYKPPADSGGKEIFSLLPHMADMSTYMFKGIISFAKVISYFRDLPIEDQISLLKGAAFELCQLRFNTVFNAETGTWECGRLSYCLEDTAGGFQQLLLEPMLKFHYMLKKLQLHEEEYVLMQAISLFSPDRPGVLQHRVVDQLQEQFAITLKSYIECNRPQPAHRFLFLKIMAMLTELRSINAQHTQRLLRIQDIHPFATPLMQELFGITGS
Test: Human pregnane X receptor (PXR) small molecule agonists, qHTS assay (AID 1346982); note: nearly all actives have a fitted effect of over 35% in size
Settings: PXR-Luc HepG2, CYP3A4 luciferase reporter, 24 h; series mostly up to 92.4 µM
Outline: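 Compound-induced hPXR transactivation of a CYP3A4 luciferase reporter was scored in HepG2 PXR-Luc cells over 24 hr at 37 C, 5% CO2, by luminescence.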

Compound | Potency
C=C(C#N)C(=O)OCC | inactive
OCC#CCO | 55.3 µM (active) and inactive
CN(C)c1cccc(O)c1 | 49.3 µM (active) and 54.5 µM (active)
O=[N+]([O-])c1cc(N(CCO)CCO)ccc1NCCO | inactive
CCCCOCCOCCOC(=O)CCCCC(=O)OCCOCCOCCCC | inactive
CCC(=O)O | inactive
CC1Cc2ccccc2N1NC(=O)c1ccc(Cl)c(S(N)(=O)=O)c1 (stereo not drawn) | 30.6 µM (active) and 9.44 µM (active)
CCOC(=O)C1OC1c1ccccc1 (stereo not drawn) | inactive
CCCCCCCCCCC=CC1CC(=O)OC1=O (stereo not drawn) | inactive
CCOC(=O)[C@H](CCc1ccccc1)N[C@@H](C)C(=O)N1Cc2ccccc2C[C@H]1C(=O)O | 30.9 µM (active) and 11.9 µM (active)
NC(=O)/N=N/C(N)=O | inactive
CCCCCCCCCC(=O)O | inactive
Nc1c(S(=O)(=O)O)cc(Br)c2c1C(=O)c1ccccc1C2=O | inactive and 48.6 µM (active)
C/C=C(C)/C=C/C=C(C)C | 60.4 µM (active) and 27.3 µM (active)
O=S(=O)(Oc1ccc(Cl)cc1Cl)c1ccccc1 | 49.4 µM (active) and 54.5 µM (active)
COC(=O)c1ccccc1O | 34.4 µM (active) and inactive
CC#C[C@]1(O)CC[C@H]2[C@@H]3CCC4=CC(=O)CCC4=C3[C@@H](c3ccc(N(C)C)cc3)C[C@@]21C | 48.6 µM (active) and 23.7 µM (active)
Nc1nc2ncc(CNc3ccc(C(=O)N[C@@H](CCC(=O)O)C(=O)O)cc3)nc2c(=O)[nH]1 | inactive

Compound | Potency
Oc1c(Cl)cc(Cl)c(Cl)c1Cl | 59.8 µM (active) and 54.5 µM (active)
c1ccc2[nH]cnc2c1 | inactive
CCCCCCC(C)(C)S | 30.9 µM (active) and inactive
CC1(C)O[C@@H]2C[C@H]3[C@@H]4C[C@H](F)C5=CC(=O)CC[C@]5(C)[C@H]4[C@@H](O)C[C@]3(C)[C@]2(C(=O)CO)O1 | 11.9 µM (active)
CC1=C(CC(=O)O)c2cc(F)ccc2/C1=C\c1ccc(S(C)=O)cc1 (stereo not drawn) | 21.7 µM (active) and inactive
Cc1ccc(N)c(S(=O)(=O)O)c1 | inactive
CC[Si](OC(C)=O)(OC(C)=O)OC(C)=O | 48.5 µM (active) and 48.6 µM (active)
CC1(C)CC(N=C=O)CC(C)(CN=C=O)C1 (stereo not drawn) | inactive
CCc1ccc(O)cc1 | inactive
O=c1c(-c2ccc(O)cc2)coc2cc(O)ccc12 | 30.3 µM (active) and 13.7 µM (active)
C=C(C)C(=O)OCCCCCC | inactive
CCCCC(CC)C(=O)OCCOCCOCCOC(=O)C(CC)CCCC (stereo not drawn) | inactive
O=C(c1cc(O)c(O)c(O)c1)c1ccc(O)c(O)c1O | inactive
CCCCCCCCCCCCOCC1CO1 (stereo not drawn) | inactive
Cc1cc(O)c2c(c1)C(=O)c1cc(O)cc(O)c1C2=O | 29.9 µM (active) and 21.7 µM (active)
CCOC(=O)/C=C\C(=O)OCC | inactive
CC(C)(C)C1CCC(O)CC1 (stereo not drawn) | inactive
